The list is not random: actives were taken first. Their share in the collection is about 1.6%.
KCNQ2 block – blocks the rat KCNQ2 potassium channel | 310,000 compounds, 1.1% hits | B-score at 10 µM | CHO-K1 KCNQ2, FluxOR thallium flux, 20 min; hits give low values | O88943;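 active means fluorescence ratio B-score at most minus 3 library SDs, with starting brightness B-score within 2 library SDs, cut at about -5.5 in these data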
KCNQ2 pot – KCNQ2 (rat) channel potentiation; CHO-K1 KCNQ2, FluxOR thallium flux fluorescence; hits give high values; B-score at 10 µM; 310,000 compounds, 0.54% hits; AID 2239;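 active means fluorescence ratio B-score at least 3 SD of library B-scores, with initial fluorescence B-score within 3 of them, cut at about 5.3 in these data; same plate scores as AID 2156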;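 further: B-score of peak minus minimum over baseline fluorescence ratio after K+ and Tl+ stimulus; positive B-score means potentiation of KCNQ2 with more thallium influx and brighter signal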
KCNQ2 block conf – confirmation of rat KCNQ2 potassium channel inhibitors. shares compounds with KCNQ2 block. KCNQ2-expressing cells, thallium flux, inhibition; hits give low values. activity change, negative = inhibition, % at 10 µM. 1,000 compounds, 57% hits;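 further: 0% = vehicle wells and values are ratio percent relative to vehicle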
KCNQ1 spec – human KCNQ1 activity in KCNQ2 inhibitor specificity screen; shares compounds with KCNQ2 block; activity change, negative = inhibition, % at 10 µM; 1,000 compounds, 15% hits; KCNQ1-expressing cells, FluxOR thallium flux fluorescence; hits give low values;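 active means activity change at least 3 SD of negative controls below their mean in both duplicate wells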;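 further: CHO cells stably transfected with KCNQ1 and depolarized by potassium stimulus; peak minus minimum fluorescence over baseline after thallium addition; 0% = vehicle negative control and -100% = blank without thallium stimulus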
Target sequence (P51787 whole entry, looked up): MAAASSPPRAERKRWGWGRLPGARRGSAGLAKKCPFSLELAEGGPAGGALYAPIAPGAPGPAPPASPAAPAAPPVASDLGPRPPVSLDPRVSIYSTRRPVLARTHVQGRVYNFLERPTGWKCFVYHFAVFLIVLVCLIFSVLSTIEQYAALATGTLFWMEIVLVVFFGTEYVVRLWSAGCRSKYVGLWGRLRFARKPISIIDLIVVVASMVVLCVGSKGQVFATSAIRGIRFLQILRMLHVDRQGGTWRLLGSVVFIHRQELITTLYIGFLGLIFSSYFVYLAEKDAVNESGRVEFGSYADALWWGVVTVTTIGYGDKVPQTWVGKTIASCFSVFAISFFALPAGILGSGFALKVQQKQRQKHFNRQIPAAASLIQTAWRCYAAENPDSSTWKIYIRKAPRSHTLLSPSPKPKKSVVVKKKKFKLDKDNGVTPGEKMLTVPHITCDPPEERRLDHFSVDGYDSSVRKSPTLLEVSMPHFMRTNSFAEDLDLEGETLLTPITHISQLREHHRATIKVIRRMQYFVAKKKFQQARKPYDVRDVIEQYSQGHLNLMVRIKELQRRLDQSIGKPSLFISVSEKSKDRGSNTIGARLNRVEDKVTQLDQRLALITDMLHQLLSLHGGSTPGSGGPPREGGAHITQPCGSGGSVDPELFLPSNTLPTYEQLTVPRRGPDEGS
CHO parental ctr – counter-screen for KCNQ2 inhibitors: effect in parental CHO cells | AID 493029 | thallium flux counter-screen; hits give low values | shares compounds with KCNQ2 block | 1,000 compounds, 14% hits | activity change, % at 10 µM;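 further: 0% = vehicle negative controls with stimulus buffer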
KCNQ2 inh confirm – confirmation of rat KCNQ2 potassium channel inhibitors; KCNQ2-expressing cells, automated patch clamp current; calls only at 10 µM; 550 compounds, 49% hits; shares compounds with KCNQ2 block; AID 588531
Starred values were filed as active, the others as inactive; i = inactive; . = not tested or not shown; + = active, no number. Unless noted, how the calls were made is not given here.

SMILES	KCNQ2 block	KCNQ2 pot	KCNQ2 block conf	KCNQ1 spec	CHO parental ctr	others
Oc1c(Br)cc(Br)cc1C=Nc1ccc2c(c1)OCCO2	i	2.91	.	.	.
COc1ccccc1CNC(=O)CSC1=NCCS1	-6.79*	-6.79	i	i	i
Cc1c(CN2CCC(n3nccc3NC(=O)C3CCOC3)CC2)[nH]c2ccccc12 (centres undefined)	i	0.76	.	.	.
N#C/C(=C\C=C\c1ccccc1)C(=O)Nc1ccccc1	-7.41*	-7.41	i	i	i
Cc1ccc(C)c(N2CCN(C(=O)c3ccc4c(c3)c(C)c(C)n4C)CC2)c1	-6.64*	-6.64	i	i	i
COc1cccc(OCC(O)CN2CCc3ccccc3C2)c1 (centres undefined)	i	0.35	.	.	.
Cc1ccc(OCCNC(=O)c2ccc3ccccc3n2)cc1	i	.	.	.	.
CCOc1cc(C(=O)OCC(=O)N(C)c2ccccc2)cc(OCC)c1OCC	i	.	.	.	.
Cc1ccccc1Sc1c(C#N)c(-c2ccccc2)nn1C	-10.5*	-10.5	-36.0%*	-35.5%*	-31.5%*	KCNQ2 inh confirm=i
Cc1nn(-c2ccccc2)nc1C(=O)c1c(C)[nH]n(-c2ccccc2)c1=O	i	1.62	.	.	.
C/C(=N\O)C1(C)N(O)C(C)(C)C(c2ccco2)=[N+]1[O-] (centres undefined)	i	.	.	.	.
N/C(=N\OC(=O)CCC1CCCC1)c1ccc([N+](=O)[O-])cc1	i	0.44	.	.	.
Cc1ccc(S(=O)(=O)Nc2cccc3cccnc23)cc1	i	.	.	.	.
COc1ccc(S(=O)(=O)N2CCCCCC2)cc1C(=O)N(C)Cc1ccc(Cl)cc1Cl	-8.54*	-8.54	i	i	i
COc1ccc(C(=O)OCCc2sc[n+](CC(=O)c3ccccc3)c2C)cc1	i	1.46	.	.	.
NC(=O)C1(N2CCCCC2)CCN(CC(=O)Nc2ccc(Oc3ccccc3)cc2)CC1	i	0.6	.	.	.
COCCCn1c(O)c(/C=C2\N=C(C#N)C(=Nc3ccc(C)cc3)O2)sc1=S	i	.	.	.	.
CC1(C)CC2CC(C)(CN2C(=S)Nc2ccccc2)C1 (centres undefined)	i	.	.	.	.
C/C(CC(=O)Nc1ccc2ccccc2c1)=N\NC(=O)c1ccc(O)c(O)c1	i	.	.	.	.
O=C(NCC(c1ccco1)N1CCc2ccccc2C1)C(=O)Nc1ccccc1F (centres undefined)	-6.98*	-6.98	-26.0%*	i	i	KCNQ2 inh confirm=i
Cc1cccc(N2CCN(S(=O)(=O)c3c(C)[nH]c(C)c3C(=O)N3CCCC3)CC2)c1C	i	.	.	.	.
O=C(Cc1c(F)cccc1Cl)N(Cc1ccccc1)c1ccccn1	i	0.31	.	.	.
CC(C)NCC(O)COc1cccc2ccccc12 (centres undefined)	i	.	.	.	.
O=C(OCC(=O)N(C1CCCCC1)C1CCCCC1)c1ccccc1O	-7.34*	-7.34	-35.5%*	i	i	KCNQ2 inh confirm=+
FC(F)(F)c1ccc(C2[C@H]3CN(Cc4ccc(-c5ccccc5)cc4)[C@H](c4ccccc4)C34CC2(c2cccnc2)C4)cc1 (some centres undefined)	i	1.03	.	.	.
SMILES	KCNQ2 block	KCNQ2 pot	KCNQ2 block conf	KCNQ1 spec	CHO parental ctr	others
Cc1cccc(/C=C2\Sc3ccc(C(=O)N4CCCCC4)cc3N(C)C2=O)c1	i	.	.	.	.
CC(C(=O)O)N1C(=O)C2C3CC(C2C1=O)C1C(c2ccccc2)c2sc(=O)[nH]c2SC31 (centres undefined)	i	0.97	.	.	.
C=CCn1c(SCC(=O)c2cc(C)n(C(C)COC)c2C)nc2sc(C)c(C)c2c1=O (centres undefined)	-10.8*	-10.8	i	i	i
O=C(CN1CCCc2ccccc21)NCCc1ccc(Cl)cc1	-10.5*	-10.5	-34.5%*	i	i	KCNQ2 inh confirm=+
COc1ccc([N+](=O)[O-])c(S(=O)(=O)c2ccccc2)n1	-7.49*	-7.49	-28.5%*	i	i	KCNQ2 inh confirm=+
CCCN1CCN(CCCNC(=O)c2ccc3c(=O)n(CCc4ccccc4)c(=O)[nH]c3c2)CC1	i	.	.	.	.
COc1ccc(CCNCC(O)Cn2c3ccccc3c3ccccc32)cc1OC (centres undefined)	-7.03*	-7.03	-24.0%*	i	i	KCNQ2 inh confirm=i
Cn1ncc(Br)c1NC(=O)Nc1ccccc1	i	0.16	.	.	.
CC(C)c1ccc(NC(=O)C2C3C=CC4(O3)C2C(=O)N(CCCN2CCOCC2)C4C(=O)NC2CCCCC2)cc1 (centres undefined)	i	1.64	.	.	.
Clc1ccc(-c2nnc(-c3ccco3)nc2N2CCCCC2)cc1	i	.	.	.	.
O=C(O)Cn1nc(-c2ccccc2)ccc1=O	i	0.03	.	.	.
CCCCn1c(SCC(N)=O)nc2c(sc3ccccc32)c1=O	i	0.35	.	.	.

Source: PubChem (Johns Hopkins Ion Channel Center)
